Shown is part of a subset that was picked to be rich in hits.
GIRK2 activator = Activators of human GIRK2-containing channels; HEK293 GIRK2/NPY4 cells, thallium flux fluorescence; activation (% efficacy), % for hits at 37.5 µM; P48051; AID 1259324; 34,000 tested, under 10 active;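 active = primary screen hit, no activity in plain HEK293 cells, and in GIRK2-only cells above 5% efficacy rising with concentration; inactive = the rest, including fluorescent compounds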;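 note: efficacy is normalized control-subtracted fluorescence 15 s after thallium addition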
Target sequence (P48051 whole entry, looked up): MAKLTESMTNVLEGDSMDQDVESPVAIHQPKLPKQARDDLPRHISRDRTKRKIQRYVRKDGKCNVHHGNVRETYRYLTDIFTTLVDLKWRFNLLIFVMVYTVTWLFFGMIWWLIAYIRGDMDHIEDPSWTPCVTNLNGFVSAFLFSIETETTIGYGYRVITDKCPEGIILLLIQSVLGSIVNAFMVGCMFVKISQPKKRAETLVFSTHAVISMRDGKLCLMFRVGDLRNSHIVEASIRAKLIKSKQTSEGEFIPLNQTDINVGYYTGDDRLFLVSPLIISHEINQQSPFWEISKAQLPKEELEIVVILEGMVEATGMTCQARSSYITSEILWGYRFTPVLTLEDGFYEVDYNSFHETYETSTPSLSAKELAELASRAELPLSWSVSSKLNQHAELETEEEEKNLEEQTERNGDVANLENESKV
AMPAR-TARP mod = modulators of AMPA receptor GluA2-stargazin complexes. O88602+P19491. HEK293 GluA2+stargazin, membrane potential dye (FDSS), glutamate EC50; hits were called plate by plate, in both directions. calls only at 30 µM. 40,000 tested, 3.5% active. AID 1259245;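 active = any of four per-well response measures lying three or more SD from its plate-wide compound average, in either direction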
Starred values were filed as active, the others as inactive; i = inactive; nt = no result shown; + = active, no number; [ ] = remark or other dose.

SMILES	GIRK2 activator	AMPAR-TARP mod
Cc1ccc(-c2cc(C(F)F)n3ncc(C(=O)N4CCC(C)CC4)c3n2)cc1	nt	+
COc1cccc(-c2cc(CC(=O)N3CCc4ccccc4C3)no2)c1	i	+
O=C(Nc1ccc(F)c(Cl)c1)N1CCC2(CC1)NC(=O)N(CCc1ccccc1)C2=O	i	+
O=C(/C=C/c1ccco1)N1CCC(CNS(=O)(=O)/C=C/c2ccccc2)CC1	i	i
CC(C)c1ccc(NC(=O)c2ccc(=O)n(Cc3cccc(F)c3)n2)cc1	i	i
Cc1ccc2sc(N(CCCn3ccnc3)C(=O)c3ccc(F)cc3)nc2c1C	i	i
O=C(CSCc1ccccc1)Nc1cc(-c2cccs2)nn1CCO	i	i
O=C(/C=C/c1ccccc1Cl)Nc1ccc2c(c1)C(=O)N1CCCCC1CCO2 (stereo unspecified)	i	i
CN(Cc1ccco1)S(=O)(=O)c1ccc(C(=O)Nc2ccc(Br)cc2)cc1	nt	i
COc1ccc(S(=O)(=O)CCC(=O)Nc2cc(C)cc(C)c2)cc1	i	i
COCCn1c(=O)c2c(nc3n(-c4ccc(C(F)(F)F)cc4)c(C)c(C)n23)n(C)c1=O	nt	i
NS(=O)(=O)c1ccc(NS(=O)(=O)c2ccc(NC(=O)C3CCCCC3)cc2)cc1	i	i
Cc1ccccc1OCC(=O)NCC1CCN(c2ncccn2)CC1	i	i
CCOC(=O)c1c(SCC(=O)Nc2cc(C)ccc2OC)nc(=O)[nH]c1C	nt	i
Cc1nccn1CC1CCN(S(=O)(=O)c2cccs2)CC1	i	i
O=C(CC(c1ccccc1)c1ccccc1)N1CCN(c2ncnc3c2nnn3-c2ccccc2)CC1	nt	+
Cn1c(=O)c2c(ncn2Cc2ccccc2)n(C)c1=O	nt	i
O=C(NCCOc1ccc(F)cc1)c1ccccc1Cl	i	i
O=S(=O)(NCC1(O)CCOc2ccccc21)c1ccc(F)c(Cl)c1 (stereo unspecified)	i	nt
O=C(Nc1ccc(F)c(F)c1)c1sccc1S(=O)(=O)N1CCN(c2ccccc2)CC1	i	+
O=S(=O)(c1cccs1)N1CCN(Cc2nnnn2-c2ccc(F)cc2)CC1	i	+
Cc1ccc(OCC(=O)N2CCN(c3ccc4nncn4n3)CC2)cc1C	i	i
O=C(Cc1ccc(NS(=O)(=O)C2CCCCC2)cc1)NCc1cccs1	i	i
O=C(NCC(c1ccco1)N1CCOCC1)C1CC=CCC1 (stereo unspecified)	i	+
CCC(=O)Nc1sc2c(c1-c1nc3ccccc3s1)CCN(C(C)C)C2	nt	i
SMILES	GIRK2 activator	AMPAR-TARP mod
CCC(CO)NC(=O)C(=O)Nc1c(C)cccc1C (stereo unspecified)	nt	i
Cc1ccc([N+](=O)[O-])cc1NC(=O)c1ccc(C(C)(C)C)cc1	i	+
CCC(=O)Nc1sc(SCC(N)=O)nc1-c1ccccc1	i	i
O=C(NCCCN1CCOC(c2ccccc2)C1)c1ccccc1Cl (stereo unspecified)	i	i
Cc1ccc(OCC(=O)Nc2ccc3c(c2)CCCN3S(=O)(=O)c2ccc(C)cc2)cc1	nt	i
Cc1cc(N(C)C)nc(Nc2ccc(NC(=O)c3ccc4c(c3)OCO4)cc2)n1	nt	+
COc1ccc(NC(=O)CSc2c(C)cnc3c2c(=O)n(C)c(=O)n3C)c(OC)c1	i	i
CCOc1ccc2nc(N(Cc3ccncc3)C(=O)/C=C/c3cccc([N+](=O)[O-])c3)sc2c1	i	i
Cc1cc(=O)[nH]c(-n2nc(C)c(CCC(=O)NCCN3CCOCC3)c2C)n1	i	i
CC(=O)Cc1nsc(NC(=O)c2cc(-c3ccc([N+](=O)[O-])cc3)oc2C)n1	i	+
CC(C)S(=O)(=O)c1ccc(CC(=O)N2CCC(c3ccsc3)CC2)cc1	i	+
CCCC(CCC)C(=O)N1CCN(c2nccn2CC)CC1	i	+
Cc1cc(C(=O)NCC2CCN(C(=O)c3cc4ccccc4o3)CC2)c(C)o1	i	i
CC(=O)c1sc(NC(=O)c2ccc(S(=O)(=O)C(C)C)cc2)nc1C	nt	+
COc1ccc2sc(=NC(=O)c3ccno3)n(CCSC)c2c1	i	+
COc1ccccc1-c1c(C)oc2cc(OCC=C(C)C)ccc2c1=O	nt	+
Cn1c(=O)c2c(SCCO)ccnc2n(C)c1=O	nt	i
CCc1ccc(-n2nnnc2SC(C)C(=O)Nc2ccccc2OC)cc1 (stereo unspecified)	nt	i
O=C(Cc1ccc(F)cc1)NCC(c1ccc(F)cc1)N1CCOCC1 (stereo unspecified)	nt	i
CN(C)C(CNS(=O)(=O)c1cc(Cl)ccc1Cl)c1cccn1C (stereo unspecified)	i	+
O=C(Nc1nc2ncccc2cc1-c1ccccc1)C1CCCC1	i	i
Cc1ccc(N2CCn3c2nn(CC(=O)N2CCCc4ccccc42)c(=O)c3=O)cc1	nt	i
COc1ccc(S(=O)(=O)CCC(=O)N(Cc2ccccc2)c2nc3ccccc3s2)cc1	i	i
O=C(CSc1ccc([N+](=O)[O-])cc1[N+](=O)[O-])Nc1cccc(C(F)(F)F)c1	nt	+
COc1cc(C)c(Cl)cc1S(=O)(=O)NC(C)(C)C	nt	i
SMILES	GIRK2 activator	AMPAR-TARP mod
COc1ccc(Nc2nc(C)c([N+](=O)[O-])c(N3CCCC3)n2)c(OC)c1	i	i
CS(=O)(=O)Nc1cccc(NC(=O)COc2ccc3c(c2)C(=O)CC3)c1	i	i
O=C(Nc1ccc2ncsc2c1)c1ccc(S(=O)(=O)N2CCOCC2)cc1	i	i
CCCN1C(=O)NC2(CCN(C(=O)C3CCCCC3)CC2)C1=O	i	i
COc1cccc(C(CNC(=O)c2ccc([N+](=O)[O-])cc2)N2CCOCC2)c1 (stereo unspecified)	i	i
Cc1cccc(Nc2ccc(N3CCN(S(=O)(=O)c4c(C)noc4C)CC3)nn2)n1	i	+
O=C(CSCc1ccccc1)N1CCN(c2ncnc3c2nnn3-c2ccccc2)CC1	nt	i
O=C(Cn1cnc(-c2cccs2)cc1=O)Nc1ccc(-c2cn3ccsc3n2)cc1	i	i
CS(=O)(=O)N1CCC(CNC(=O)C2CCCCC2)CC1	i	+
N#Cc1ccc(Cl)cc1NC(=O)C(=O)N1CCN(Cc2ccc3c(c2)OCO3)CC1	nt	i
COCCn1c(SCc2ccccc2)nnc1-c1cn(C)nc1OC	i	i
Cc1ccc(-n2nc3c(c2NC(=O)C(=O)NCc2ccc(F)cc2)CS(=O)(=O)C3)cc1	i	i
O=C(CSc1nc(=O)n(CCO)c2c1CCC2)NCc1ccco1	i	i
COc1cc(NC(=O)CCCOc2ccc(C)cc2C)c(OC)cc1Cl	i	i
COc1ccc(S(=O)(=O)Nc2ccc3c(c2)N(C(=O)C2CC2)CC3)cc1	i	i
CCOc1ccc(-c2cc(=O)n(CCCC(=O)Nc3cccc4cccnc34)cn2)cc1	i	i
COc1ccc(N2CC(NC(=O)c3ccccc3C(F)(F)F)CC2=O)cc1 (stereo unspecified)	nt	+
COc1ccc(S(=O)(=O)NCc2ccccc2)cc1N(C)S(=O)(=O)c1ccc(Cl)cc1	nt	+
O=C(Nc1cccnc1)c1ccc(S(=O)(=O)NCc2cccs2)o1	i	i
CCOC(=O)c1c(NC(=O)c2cc(C)nn2C)sc2c1CCN(CC)C2	i	+
